Here are results for 15 compounds from PubChem BioAssay.

Active and inactive are the calls of the source.

Assay [1] has as its system PRMT1 (protein arginine N-methyltransferase 1). Put plainly: PRMT1 binders on small-molecule microarrays, primary screen, biochemical, small-molecule microarray, 635 nm fluorescence (AID 1088).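 Note: binding of Prmt1 protein to compounds spotted on small-molecule microarray slides.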 To be noted: small-molecule microarray binding, higher = more signal.
A short description of assay [2]: yeast growth modulation, basal conditions, primary screen, YJM789 clinical isolate, OD600, 24 h (AID 1089).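 Note: growth of clinical yeast isolate S. cerevisiae YJM 789 seeded 1000 cells per well; test concentration not given here.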 The note with it: S. cerevisiae YJM789 growth, higher = more signal, called active from +8 up or from −8 down.
Assay [3] in a line: fission yeast growth modulation, primary screen, strain 972, OD600, 24 h, no modulator (AID 1090).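 Note: basal condition with compound alone and no growth modifier present; test concentration not given here.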 To be noted: S. pombe 972 growth, higher = more signal, called active from +8 up or from −8 down.
Assay [4] can be described thus: S. cerevisiae growth modulation with rapamycin, primary screen, strain BY4716, OD600, 96 h (AID 1091). Note: test concentration not given here. The note with it: higher = more signal, called active from +8 up or from −8 down.
Assay [5] has as its target Torsin-1A-interacting protein 2 (Homo sapiens) (UniProt Q8NFQ8). The assay can be described thus: LULL1 binders on small-molecule microarray, primary screen, cell lysate, human LULL1 lysate, 635/667 nm fluorescence (AID 1092).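 Note: probe is lysate of COS7 cells overexpressing human LULL1; score merges per-feature 667 nm fluorescence with signal-to-noise.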 To be noted: hLULL1 lysate binding, 635 nm fluorescence, higher = more signal.
Assay [6] can be described thus: E. coli growth modulation, two-sided OD650, primary screen, E. coli filamentation project, strain DRC41, 24 h (AID 1093).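 Note: MC1000 strain lacking acrAB efflux and sulA so SOS filamentation is blocked; test concentration not given here.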 To be noted: OD650, 24 h, higher = more signal, called active from +8 up or from −8 down.
Assay [7] can be described thus: small-molecule microarray binders of probe aLefty2, primary screen, biochemical, biotinylated probe, 635/667 nm fluorescence (AID 1094).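 Note: score merges spot fluorescence near 667 nm with spot signal-to-noise ratio.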 To be noted: higher = more signal.
Assay [8] has as its system Noggin (protein binding on small-molecule microarray). The assay can be described thus: Noggin binders on small-molecule microarray, primary screen, biochemical, 635/667 nm fluorescence (AID 1095).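 Note: score merges 667 nm feature fluorescence with signal to noise over triplicate slides.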 The note with it: 635 nm fluorescence, higher = more signal.
Assay [9] concerns the target Neurogenic locus notch homolog protein 3 (Homo sapiens) (UniProt Q9UM47). Put plainly: NOTCH3 binders on small-molecule microarray, primary screen, biochemical, 635/667 nm fluorescence (AID 1096). The note with it: NOTCH3 binding, 635 nm fluorescence, higher = more signal.
Assay [10] can be described thus: small-molecule microarray binders of probe aEGFR, primary screen, biochemical, biotinylated probe, 635/667 nm fluorescence (AID 1097).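 Note: probe is a biotinylated anti-EGFR antibody binding compounds printed on slides; score combines fluorescence near 667 nm and signal to noise of each spot.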 To be noted: higher = more signal.

Sequence of Torsin-1A-interacting protein 2 (Homo sapiens) (Q8NFQ8 whole entry, looked up): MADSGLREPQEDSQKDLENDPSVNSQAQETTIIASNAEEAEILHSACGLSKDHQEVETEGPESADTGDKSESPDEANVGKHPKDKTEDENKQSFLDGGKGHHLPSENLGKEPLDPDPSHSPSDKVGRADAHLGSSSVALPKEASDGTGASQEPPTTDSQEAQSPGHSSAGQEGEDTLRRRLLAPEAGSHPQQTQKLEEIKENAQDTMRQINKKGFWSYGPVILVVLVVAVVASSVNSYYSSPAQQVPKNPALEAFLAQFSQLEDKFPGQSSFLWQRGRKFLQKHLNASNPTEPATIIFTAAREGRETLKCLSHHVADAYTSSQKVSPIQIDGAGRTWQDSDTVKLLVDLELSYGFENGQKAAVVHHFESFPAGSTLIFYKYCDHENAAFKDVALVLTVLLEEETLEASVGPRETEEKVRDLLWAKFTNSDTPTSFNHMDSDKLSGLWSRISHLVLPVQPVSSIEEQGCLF
Sequence of Neurogenic locus notch homolog protein 3 (Homo sapiens) (Q9UM47 whole entry, looked up): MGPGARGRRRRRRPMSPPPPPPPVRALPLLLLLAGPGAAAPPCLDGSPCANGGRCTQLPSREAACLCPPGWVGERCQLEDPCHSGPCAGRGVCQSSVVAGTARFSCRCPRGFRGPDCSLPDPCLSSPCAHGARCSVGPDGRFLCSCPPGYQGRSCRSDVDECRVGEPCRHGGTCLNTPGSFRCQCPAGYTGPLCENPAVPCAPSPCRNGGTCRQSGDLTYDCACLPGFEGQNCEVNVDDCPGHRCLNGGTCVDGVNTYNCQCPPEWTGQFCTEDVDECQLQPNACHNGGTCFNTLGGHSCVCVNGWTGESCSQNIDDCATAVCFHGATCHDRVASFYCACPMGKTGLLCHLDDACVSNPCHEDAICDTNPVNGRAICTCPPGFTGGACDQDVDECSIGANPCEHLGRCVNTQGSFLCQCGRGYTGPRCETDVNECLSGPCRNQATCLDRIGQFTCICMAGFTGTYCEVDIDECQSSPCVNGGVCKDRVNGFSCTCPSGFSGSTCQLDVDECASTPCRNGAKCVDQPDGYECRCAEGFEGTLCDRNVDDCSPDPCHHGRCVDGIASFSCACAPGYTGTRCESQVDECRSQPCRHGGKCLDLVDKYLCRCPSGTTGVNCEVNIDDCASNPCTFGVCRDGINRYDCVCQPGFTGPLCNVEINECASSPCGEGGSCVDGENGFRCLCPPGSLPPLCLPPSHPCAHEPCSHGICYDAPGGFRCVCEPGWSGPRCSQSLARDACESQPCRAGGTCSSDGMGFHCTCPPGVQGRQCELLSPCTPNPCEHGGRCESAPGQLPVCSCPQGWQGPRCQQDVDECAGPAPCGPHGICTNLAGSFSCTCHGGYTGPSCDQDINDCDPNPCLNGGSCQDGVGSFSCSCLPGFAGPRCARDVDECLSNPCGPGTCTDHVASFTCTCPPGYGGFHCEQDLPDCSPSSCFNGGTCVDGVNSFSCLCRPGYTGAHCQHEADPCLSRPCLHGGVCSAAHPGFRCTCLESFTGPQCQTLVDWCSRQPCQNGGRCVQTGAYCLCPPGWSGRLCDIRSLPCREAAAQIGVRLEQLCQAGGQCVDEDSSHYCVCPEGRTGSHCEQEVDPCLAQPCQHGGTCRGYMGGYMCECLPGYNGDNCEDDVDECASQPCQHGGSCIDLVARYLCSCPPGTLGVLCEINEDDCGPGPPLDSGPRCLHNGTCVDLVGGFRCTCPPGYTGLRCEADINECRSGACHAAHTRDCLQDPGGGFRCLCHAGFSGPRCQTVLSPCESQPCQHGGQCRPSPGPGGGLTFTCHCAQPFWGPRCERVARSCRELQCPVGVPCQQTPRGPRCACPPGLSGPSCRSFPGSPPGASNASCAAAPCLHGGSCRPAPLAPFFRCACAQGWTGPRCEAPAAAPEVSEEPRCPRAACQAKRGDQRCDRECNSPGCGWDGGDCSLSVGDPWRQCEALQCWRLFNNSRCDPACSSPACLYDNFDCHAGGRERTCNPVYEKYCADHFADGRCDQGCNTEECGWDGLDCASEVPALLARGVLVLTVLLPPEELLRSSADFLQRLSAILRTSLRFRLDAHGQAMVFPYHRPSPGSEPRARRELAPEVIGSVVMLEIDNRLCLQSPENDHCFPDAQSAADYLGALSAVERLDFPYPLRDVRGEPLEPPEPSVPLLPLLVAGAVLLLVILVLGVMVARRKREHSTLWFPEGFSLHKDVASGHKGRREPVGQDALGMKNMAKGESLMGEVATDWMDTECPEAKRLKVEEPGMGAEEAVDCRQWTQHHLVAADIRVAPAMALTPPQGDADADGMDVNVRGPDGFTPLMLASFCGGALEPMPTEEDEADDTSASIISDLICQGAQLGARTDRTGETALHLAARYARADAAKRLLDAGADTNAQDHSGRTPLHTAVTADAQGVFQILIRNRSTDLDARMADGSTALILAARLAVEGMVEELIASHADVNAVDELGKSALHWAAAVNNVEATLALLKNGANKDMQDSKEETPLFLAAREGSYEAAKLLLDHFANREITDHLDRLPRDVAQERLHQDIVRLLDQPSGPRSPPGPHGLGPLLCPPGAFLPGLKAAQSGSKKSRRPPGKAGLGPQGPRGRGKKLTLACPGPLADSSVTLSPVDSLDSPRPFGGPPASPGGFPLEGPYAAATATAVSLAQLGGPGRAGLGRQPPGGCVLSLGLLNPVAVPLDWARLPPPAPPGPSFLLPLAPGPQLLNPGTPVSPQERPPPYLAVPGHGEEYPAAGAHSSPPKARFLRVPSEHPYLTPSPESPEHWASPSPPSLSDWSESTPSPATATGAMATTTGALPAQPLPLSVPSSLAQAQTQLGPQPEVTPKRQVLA

Take `C=C(C(=O)CC[C@H](OC(C)=O)c1ccccc1OCCO)C(C)C`: the composite z-score in assay [1] is 0.316; in assay [5], -0.808; in assay [7], -0.232; in assay [8] it was 0.657; in [9], 0.0937; in assay [10], -0.188. The z-score was -25 (active) in assay [2], -20.2 (active) in assay [3], -4.35 (inactive) in [4] and 0.43 (inactive) in assay [6].

Regarding `C=C(CCCC)/C(=C/C[C@@H](OC(C)=O)c1cccc(OCCO)c1)c1cnc2ccccc2c1`, the composite z-score in assay [1] was 1.29; in assay [5], 0.268; in assay [7] it was -0.194; in assay [8], 1.73; in [9] it was 0.86; in assay [10], -0.0828. Further, the z-score is 0.0358 (inactive) in assay [2], -0.328 (inactive) in assay [3], 0.142 (inactive) in [4] and 1.24 (inactive) in assay [6].

Consider `C[N+](C)(C)CCCCCCNC(=O)[C@H]1C[C@H]2C(=O)N[C@@H](Cc3ccccc3)C(=O)N2[C@H]1c1cccc(OCCO)c1`, for which the composite z-score was 1.15 in assay [1]; 3.05 in [5]; 0.0028 in [7]; 1.13 in [8]; 0.953 in [9]; -0.0152 in [10]. In addition, the z-score was -0.776 (inactive) in assay [2], 0.703 (inactive) in [3], -0.282 (inactive) in assay [4] and -0.0145 (inactive) in [6].

Consider `CCCC(=O)N(CCc1c[nH]c2ccccc12)[C@@H]1CC(C(=O)NCCO)=C[C@H](Oc2c(I)cc(CO)cc2OC)[C@H]1O`, for which the composite z-score is 0.234 in assay [1]; 1.42 in assay [5]; -0.157 in [7]; 0.259 in [8]; -0.0693 in [9]; -0.0708 in assay [10]. Further, the z-score in assay [2] is 0.5 (inactive); in [3], -0.713 (inactive); in [4], -0.241 (inactive); in [6], 1.55 (inactive).

For `COCCCNC(=O)[C@@H]1c2ccccc2C(=O)N(Cc2ccccc2)[C@H]1c1ccc(CO)cc1`, the composite z-score was 0.726 in assay [1]; 1.53 in assay [5]; 0.384 in assay [7]; 0.525 in assay [8]; 0.109 in [9]; 0.236 in assay [10]. For the same compound, the z-score is -1.29 (inactive) in assay [2], -0.0108 (inactive) in assay [3], -0.212 (inactive) in [4] and -0.167 (inactive) in assay [6].

As to `O=C1O[C@@H](c2ccccc2)[C@@H](c2ccccc2)N2[C@@H](c3ccccc3OCCO)[C@]3(C(=O)Nc4ccccc43)[C@@H](C(=O)O)[C@H]12`, the composite z-score in assay [1] was 1.02; in assay [5] it was 3.02; in assay [7], -0.175; in assay [8] it was -0.314; in assay [9], 0.406; in [10], -0.185. In addition, the z-score in [2] was 0.232 (inactive); in assay [3], -1.1 (inactive); in assay [4] it was -1.17 (inactive); in [6], -0.413 (inactive).

In the case of `CC(c1ccccc1)C(O)C1C=CC2C(=O)N(C)C(=O)C2N1NC(=O)OC(C)(C)C` (stereo not given), the composite z-score in [1] is 1.39; in assay [5] it was 3.43; in assay [7], 0.12; in [8], 0.01; in [9] it was 1.05; in assay [10], -0.0859. For the same compound, the z-score in [2] is 0.476 (inactive); in assay [3], 0.0391 (inactive); in assay [4] it was 0.299 (inactive); in assay [6] it was 0.0596 (inactive).

As for `NCCCCCNC(=O)[C@H]1C[C@H]2C(=O)N[C@@H](Cc3ccccc3)C(=O)N2[C@H]1c1cccc(OCCO)c1`, the composite z-score in [1] is 0.788; in assay [5] it was 1.6; in assay [7], 0.662; in assay [8], -0.0079; in assay [9], 0.478; in assay [10] it was 0.0115. In addition, the z-score was 0.693 (inactive) in assay [2], -1.42 (inactive) in assay [3], -0.763 (inactive) in [4] and 0.631 (inactive) in assay [6].

Regarding `[N-]=[N+]=Nc1ccccc1[C@H]1OC(c2ccc(OCCCO)cc2)=N[C@@]1(CCS(=O)(=O)c1ccccc1)C(=O)NCc1ccccc1`, the composite z-score is 1.57 in assay [1]; 3.63 in [5]; 0.154 in assay [7]; 0.669 in assay [8]; 1.1 in [9]; 0.174 in assay [10]. The z-score in assay [2] is -0.832 (inactive); in assay [3], 0.342 (inactive); in assay [4] it was 2.23 (inactive); in [6], -0.443 (inactive).

For `CN1CCC(CCCO)=CC1c1cccs1` (stereo not given), the composite z-score in [1] is -0.0029; in [5] it was -0.93; in assay [7], -0.166; in assay [8] it was 0.0615; in assay [9], 0.0121; in [10], -0.108. Further, the z-score is -1.69 (inactive) in assay [2], -0.327 (inactive) in assay [3], -0.489 (inactive) in assay [4] and 0.345 (inactive) in assay [6].

On to `O=C1OCC=C[C@H]2OC34C=CCN(CCN5CCOCC5)C(=O)[C@H]3N(CCO)C(=O)[C@@H]4[C@@H]12` (stereo not given in full), for which the composite z-score in assay [1] was 1.15; in assay [5] it was 0.431; in assay [7], -0.417; in assay [8] it was 0.928; in assay [9] it was 0.534; in assay [10], -0.139. Moreover, the z-score in assay [2] is -0.674 (inactive); in assay [3], -0.537 (inactive); in assay [4], -0.12 (inactive); in assay [6] it was -0.653 (inactive).

For the compound `NCCCCCNC(=O)[C@H]1C[C@H]2C(=O)N3CCC[C@H]3C(=O)N2[C@H]1c1ccc(O)cc1`, the composite z-score was found to be 1.56 in [1]; 2.58 in assay [5]; 0.821 in [7]; 0.813 in assay [8]; 0.573 in [9]; 0.426 in assay [10]. In addition, the z-score was -0.948 (inactive) in assay [2], -0.283 (inactive) in assay [3], -0.507 (inactive) in assay [4] and -0.346 (inactive) in assay [6].

Regarding `[N-]=[N+]=Nc1ccccc1C[C@@]1(C(=O)N2CCCCC2)N=C(c2ccc(OCCCO)cc2)O[C@@H]1c1ccccc1`, the composite z-score in assay [1] is 1.14; in assay [5], 2.97; in [7], 0.101; in assay [8], 0.0588; in assay [9], 1.04; in [10] it was -0.0382. Also, the z-score in assay [2] was -1.96 (inactive); in [3] it was -2.65 (inactive); in assay [4] it was 0.737 (inactive); in assay [6], 2.76 (inactive).

In the case of `COCCCNC(=O)[C@@]1(Cc2ccccc2CN=[N+]=[N-])N=C(c2ccc(OCCCO)cc2)O[C@H]1c1ccccc1CN=[N+]=[N-]`, the composite z-score in assay [1] was 1.24; in assay [5], 3.34; in assay [7], 0.239; in [8], 0.406; in assay [9] it was 0.885; in assay [10] it was -0.067. Further, the z-score is -2.06 (inactive) in assay [2], -1.07 (inactive) in assay [3], 26.7 (active) in [4] and 1.71 (inactive) in assay [6].

Take `COCCCNC(=O)[C@@]1(Sc2ccc(C)cc2)CC(=O)N(Cc2ccccc2Cl)[C@@H]1c1ccc(CO)cc1`: the composite z-score is 1.54 in assay [1]; 2.74 in assay [5]; 0.0112 in assay [7]; 1.05 in assay [8]; 1.12 in assay [9]; -0.0874 in [10]. Besides, the z-score is -0.15 (inactive) in assay [2], -0.429 (inactive) in assay [3], -0.439 (inactive) in [4] and -1.29 (inactive) in [6].
